From PubChem BioAssay AID1159580 (chemical genetic matrix, 2015)
“And” between values parts separate entries of the source, which are not always exact repeats. Equal entries are not always repeated. Hit rate of the full screen: of about 5,500 compounds, about 2,000 (36%) were called active. Roughly 18% stayed inconclusive and do not appear here. Cut-off read from the data, not from the text of the source: active = normalized growth mostly below about 0.91 (no sharp cut-off); inconclusive = no clear call, values can overlap the other calls; inactive = mostly above about 0.92. The list shows a part of the results.

Assay: chemical genetic growth profiling, strain panel (AID 1159580);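 note: tested at 20 µM; growth read once vehicle control cultures reached saturation at 30 °C; 1 = growth at the plate median or of vehicle wells; lower values mean less growth of the strain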
Settings: growth OD

Measured: normalized growth

O=C1OC(=O)C2C3CCC(O3)C12 (stereo not given)
active: S. cerevisiae deletion strains, locus YLR113W, strain HOG1, active compounds read low 0.843 | S. cerevisiae deletion strains, locus YNL298W, strain CLA4, active compounds read low 0.901
inactive: S. cerevisiae deletion strains, locus YKL009W, strain mrt4, active compounds read low 0.895 | S. cerevisiae deletion strains, locus YKL068W, active compounds read low 1 | S. cerevisiae deletion strains, locus YKL085W, strain MDH1 (second series), active compounds read low 1.01 | S. cerevisiae deletion strains, locus YKL085W, strain MDH1, active compounds read low 1.01 | S. cerevisiae deletion strains, locus YKL160W, strain elf1, active compounds read low 1.04 | S. cerevisiae deletion strains, locus YKL190W, strain CNB1, active compounds read low 0.991 | S. cerevisiae deletion strains, locus YKR001C, strain vps1, active compounds read low 0.95 | S. cerevisiae deletion strains, locus YKR026C, strain gcn3, active compounds read low 1 | S. cerevisiae deletion strains, locus YKR091W, strain srl3, active compounds read low 1.01 | S. cerevisiae deletion strains, locus YLL001W, strain dnm1, active compounds read low 0.995 | S. cerevisiae deletion strains, locus YLL026W, active compounds read low 1 | S. cerevisiae deletion strains, locus YLL041C, strain sdh2, active compounds read low 1.02 | S. cerevisiae deletion strains, locus YLR027C, strain aat2, active compounds read low 0.994 | S. cerevisiae deletion strains, locus YLR039C, strain RIC1, active compounds read low 1.06 | S. cerevisiae deletion strains, locus YLR058C, strain SHM2, active compounds read low 1.01 | S. cerevisiae deletion strains, locus YLR102C, strain apc9, active compounds read low 0.972 | S. cerevisiae deletion strains, locus YLR221C, strain rsa3, active compounds read low 0.983 | S. cerevisiae deletion strains, locus YLR258W, strain gsy2, active compounds read low 1.02 | S. cerevisiae deletion strains, locus YLR262C, strain YPT6 (second series), active compounds read low 1.06 | S. cerevisiae deletion strains, locus YLR262C, strain YPT6, active compounds read low 1.06 | S. cerevisiae deletion strains, locus YLR268W, strain sec22, active compounds read low 0.979 | S. cerevisiae deletion strains, locus YLR320W, strain mms22, active compounds read low 1 | S. cerevisiae deletion strains, locus YLR330W, strain CHS5, active compounds read low 1 | S. cerevisiae deletion strains, locus YLR342W, strain FKS1 (second series), active compounds read low 1.02 | S. cerevisiae deletion strains, locus YLR342W, strain FKS1, active compounds read low 1.03 | S. cerevisiae deletion strains, locus YLR357W, strain rsc2, active compounds read low 1.01 | S. cerevisiae deletion strains, locus YLR370C, strain arc18, active compounds read low 0.999 | S. cerevisiae deletion strains, locus YLR371W, strain rom2, active compounds read low 0.959 | S. cerevisiae deletion strains, locus YLR384C, strain iki3, active compounds read low 1.01 | S. cerevisiae deletion strains, locus YLR418C, strain cdc73, active compounds read low 0.928 | S. cerevisiae deletion strains, locus YML016C, strain PPZ1, active compounds read low 1.01 | S. cerevisiae deletion strains, locus YML032C, strain rad52, active compounds read low 0.968 | S. cerevisiae deletion strains, locus YML120C, strain ndi1, active compounds read low 0.998 | S. cerevisiae deletion strains, locus YML124C, strain tub3, active compounds read low 0.986 | S. cerevisiae deletion strains, locus YMR058W, strain fet3, active compounds read low 1 | S. cerevisiae deletion strains, locus YMR078C, strain ctf18, active compounds read low 0.963 | S. cerevisiae deletion strains, locus YMR125W, strain sto1, active compounds read low 1.01 | S. cerevisiae deletion strains, locus YMR129W, active compounds read low 1 | S. cerevisiae deletion strains, locus YMR205C, strain PFK2, active compounds read low 1.03 | S. cerevisiae deletion strains, locus YMR223W, strain ubp8, active compounds read low 0.989 | S. cerevisiae deletion strains, locus YMR231W, strain pep5, active compounds read low 0.988 | S. cerevisiae deletion strains, locus YMR263W, strain SAP30, active compounds read low 1.03 | S. cerevisiae deletion strains, locus YMR307W, strain GAS1, active compounds read low 1.02 | S. cerevisiae deletion strains, locus YNL067W, strain RPL9B, active compounds read low 1.01 | S. cerevisiae deletion strains, locus YNL071W, strain lat1, active compounds read low 1 | S. cerevisiae deletion strains, locus YNL128W, strain TEP1, active compounds read low 1.01 | S. cerevisiae deletion strains, locus YNL153C, strain GIM3, active compounds read low 1.01 | S. cerevisiae deletion strains, locus YNL175C, strain NOP13, active compounds read low 1.02 | S. cerevisiae deletion strains, locus YNL183C, strain NPR1, active compounds read low 0.887 | S. cerevisiae deletion strains, locus YNL197C, strain WHI3, active compounds read low 1.01 | S. cerevisiae deletion strains, locus YNL209W, strain ssb2, active compounds read low 0.994 | S. cerevisiae deletion strains, locus YNL224C, strain SQS1, active compounds read low 1.01 | S. cerevisiae deletion strains, locus YNL233W, strain BNI4, active compounds read low 1.02 | S. cerevisiae deletion strains, locus YNL248C, strain rpa49, active compounds read low 1.05 | S. cerevisiae deletion strains, locus YNL250W, strain rad50, active compounds read low 0.93 | S. cerevisiae deletion strains, locus YNL271C, strain bni1, active compounds read low 0.967 | S. cerevisiae deletion strains, locus YNL307C, strain MCK1, active compounds read low 0.977 | S. cerevisiae deletion strains, locus YNL322C, strain KRE1 (second series), active compounds read low 1.01 | S. cerevisiae deletion strains, locus YNL322C, strain KRE1, active compounds read low 1.02 | S. cerevisiae deletion strains, locus YNR049C, strain mso1, active compounds read low 1.01 | S. cerevisiae deletion strains, locus YNR052C, strain pop2, active compounds read low 0.983 | S. cerevisiae deletion strains, locus YOL006C, strain TOP1, active compounds read low 1.03 | S. cerevisiae deletion strains, locus YOL012C, strain htz1 0.735 | S. cerevisiae deletion strains, locus YOL147C, strain pex11, active compounds read low 0.973 | S. cerevisiae deletion strains, locus YOR001W, strain rrp6, active compounds read low 0.964 | S. cerevisiae deletion strains, locus YOR061W, strain CKA2, active compounds read low 1.01 | S. cerevisiae deletion strains, locus YOR069W, strain VPS5, active compounds read low 1.02 | S. cerevisiae deletion strains, locus YOR070C, strain gyp1, active compounds read low 1.02 | S. cerevisiae deletion strains, locus YOR080W, strain dia2, active compounds read low 1.01 | S. cerevisiae deletion strains, locus YOR083W, strain WHI5 (second series), active compounds read low 1.01 | S. cerevisiae deletion strains, locus YOR083W, strain WHI5, active compounds read low 1.04 | S. cerevisiae deletion strains, locus YOR106W, strain vam3, active compounds read low 1.05 | S. cerevisiae deletion strains, locus YOR136W, strain idh2, active compounds read low 0.964 | S. cerevisiae deletion strains, locus YOR144C, strain elg1, active compounds read low 0.982 | S. cerevisiae deletion strains, locus YOR184W, strain ser1, active compounds read low 0.979 | S. cerevisiae deletion strains, locus YOR231W, strain MKK1, active compounds read low 0.89 | S. cerevisiae deletion strains, locus YOR265W, strain rbl2, active compounds read low 1.01 | S. cerevisiae deletion strains, locus YOR270C, strain vph1, active compounds read low 1.03 | S. cerevisiae deletion strains, locus YOR290C, strain snf2, active compounds read low 1.05 | S. cerevisiae deletion strains, locus YOR316C, strain cot1, active compounds read low 0.979 | S. cerevisiae deletion strains, locus YPL051W, strain arl3, active compounds read low 1.03 | S. cerevisiae deletion strains, locus YPL055C, strain LGE1, active compounds read low 0.959 and 1.03 | S. cerevisiae deletion strains, locus YPL078C, strain atp4, active compounds read low 1.06 | S. cerevisiae deletion strains, locus YPL106C, strain sse1, active compounds read low 1.04 | S. cerevisiae deletion strains, locus YPL240C, strain hsp82, active compounds read low 1 | S. cerevisiae deletion strains, locus YPL241C, strain CIN2, active compounds read low 1.01 | S. cerevisiae deletion strains, locus YPL256C, strain CLN2, active compounds read low 0.926 | S. cerevisiae deletion strains, locus YPR119W, strain clb2, active compounds read low 0.968 | S. cerevisiae deletion strains, locus YPR141C, strain kar3, active compounds read low 0.957 | S. cerevisiae deletion strains, locus YPR163C, strain tif3, active compounds read low 0.96 | S. cerevisiae deletion strains, locus YPR167C, strain met16, active compounds read low 0.977 | S. cerevisiae deletion strains, strain wtn01, active compounds read low 0.983 | S. cerevisiae strains, strain wild type, active compounds read low 1.01
